Results published in PubChem BioAssay AID485297 (National Center for Advancing Translational Sciences (NCATS), 2010).
The campaign covered roughly 320,000 compounds. About 9,100 (2.8%) were called active. Another 3% or so got no clear call; they are omitted. The call rests on the fitted dose curve; in most records, active means well fitted activation curve with a large enough effect; inconclusive means small, poorly fitted or top-dose-only effect; inactive means no such curve, though single readings can be large or run the other way. Many of the other results were omitted from the sample, so actives are more common in it than they were.

Experiment: qHTS Assay for Rab9 Promoter Activators; further: nearly all actives have a fitted effect of over 60% in size; on activation, negative = inhibition: % of control where 0% means no effect
Details: Huh7 Rab9 promoter-luciferase reporter, luminescence, 24 h; series mostly up to 9.22 µM; activation, negative = inhibition: at the top concentration
Text: NIH Chemical Genomics Center [NCGC] NIH Molecular Libraries Probe Production centers Network [MLPCN] MLPCN Grant: MH089537-01 Assay Submitter (PI): Yiannis A. Ioannou NCGC Assay Overview: Niemann Pick Type C (NPC) is a rare neurodegenerative lipidosis that is characterized by lipid storage in the endosomal/lysosomal system. Treatment modalities for this devastating disease are currently non-existent due to the severe obstacles associated with accessing the central nervous system with proteins or genes (Ioannou, 2000). We have developed a new paradigm, termed "Orphan Receptor Bypass Therapy" (ORByT), to address these disorders. This paradigm posits the existence of endogenous "suppressor" proteins whose expression can dramatically improve LSD pathogenesis. The goal is the identification/discovery of small chemical compounds that can modulate the expression of these proteins and provide a new treatment modality for these devastating disorders. One such protein whose overexpression reverses aspects of the NPC phenotype is Rab9. We have developed and optimized a cell based luciferase reporter assay in 1536 well format for the identification of up-regulators of the Rab9 promoter.
The Rab9 promoter is cloned in front of the luciferase reporter gene, therefore […] promoter activation results in luciferase expression. Frozen stock of the Rab9 promoter transfected Huh7 cells were obtained from the laboratory of Dr. Yiannis Ioannou (The Mount Sinai School of Medicine, New York, NY). Cells were propagated and maintained at NCGC in medium containing RPMI-1640 supplemented with 10% FBS, 2mM L-glutamine, and 50ug/ml penicillin/streptomycin. Cells were harvested in and plated for assays in OP-MEM I reduced-serum medium supplemented with 10% FBS. The Amplite luciferase reporter gene assay kit was purchased from ABD Bioquest and prepared/stored according to manufacturers recommendations. qHTS Assay Setup: 1.Dispensed 5ul of Huh7 cells stably expressing Rab9-luciferase at a density of 1500 cells per well 1536-well plates. 2.Incubate cells at 37C, 5% CO2, and 95% humidity for 2 hours. 3.Transferred 23nl per well of compound in DMSO solution. 4.Incubated at 37C, 5% CO2, and 95% humidity for 24 hours. 5.Dispensed 3ul per well of Amplite reagent(ABD Bioquest) per well. 6.Incubate at ambient for 10 minutes. 7.Read using the luminescence protocol on the ViewLux plate reader (Perkin Elmer).
Potency means the concentration at half of the fitted maximal effect.

| SMILES | activation, negative = inhibition | Potency |
| --- | --- | --- |
| CCCc1nc2ccccc2c(=O)n1NC(=O)c1c(O)c2ccccc2[nH]c1=O | -0.479% (inactive) | – |
| Cc1cc(C(C)(C)C)n2nc(C)c(-c3ccccc3)c2n1 | -0.824% (inactive) | – |
| NC(=O)c1ccsc1NC(=O)c1ccco1 | 3.95% (inactive) | – |
| COc1cc2c(cc1OC)CN(C(C)C(=O)Nc1cccc(S(=O)(=O)N3CCOCC3)c1)CC2 (stereo not drawn) | -1.59% (inactive) | – |
| O=C(CSc1n[nH]c(-c2cccs2)n1)N1CCCCC1 | 17.7% (inactive) | – |
| O=C(COC(=O)c1ccccc1Br)Nc1nnc(-c2ccccc2)o1 | 1.02% (inactive) | – |
| O=C(Nc1cccnc1)c1noc2c1CCCCC2 | – | 1580 nM (active) |
| O=C(CCN1C(=O)c2ccncc2C1=O)Nc1ccc2c(c1)OCCO2 | 2.25% (inactive) | – |
| COc1ccc(-c2c(-c3cc(OC)cc(OC)c3)n(C)c3ccc(-c4ccn[nH]4)cc23)cc1 | -4.63% (inactive) | – |
| CCOCC(=O)NCc1ccc2c(c1)cc(C)n2C | 0.0404% (inactive) | – |
| Cc1ccc(SCCC(=O)NC(C(C)C)C(C)C)cc1 | -5.64% (inactive) | – |
| COc1ccc([C@H]2CC(=O)C=C(/C=C/c3ccc(Cl)cc3)C2)cc1 | 4.04% (inactive) | – |
| Cc1ccc(OCC(=O)Nc2nnc(-c3ccco3)s2)cc1 | 0.409% (inactive) | – |
| COc1ccccc1/C=C/C(=O)OCC(=O)NC1CCCCCC1 | -1.16% (inactive) | – |
| CN(CCO)Cc1csc2ccc(Br)cc12 | -3.42% (inactive) | – |
| CCOC(=O)Cc1csc(SCC(=O)Nc2ccc(C)cc2F)n1 | -0.949% (inactive) | – |
| CCSc1nnc(NC(=O)c2ccc(C)cc2)s1 | – | 2240 nM (active) |
| Cc1cccc(-n2cnc(C(=O)Nc3cccnc3)c2)n1 | – | 2240 nM (active) |
| Cc1ccc(C(=O)/C=C/Nc2ccc(S(=O)(=O)Nc3onc(C)c3C)cc2)cc1 | 2.91% (inactive) | – |
| NC(=O)CSc1nnc(NC(=O)c2ccc3ccccc3c2)s1 | – | 2820 nM (active) |
| N/C(=N\OC(=O)c1ccc([N+](=O)[O-])cc1)c1ccccn1 | – | 316 nM (active) |
| CC1CN(C(=S)SCC(=O)c2ccccc2)CC(C)O1 (stereo not drawn) | 17.3% (inactive) | – |
| CCOc1ccc(C(=O)CCC(=O)NC2=NCCS2)cc1 | 0.981% (inactive) | – |
| COc1ccccc1C(=O)NCC(=O)OCC(=O)Nc1nnc(-c2ccccc2)o1 | -0.991% (inactive) | – |
| CC(=O)Nc1cccc(C(=O)OCC(=O)Nc2nnc(-c3ccccc3)o2)c1 | -1.13% (inactive) | – |
| CCCn1nc(C(=O)NNC(=O)CCOc2ccccc2OCC)c2ccccc2c1=O | -1.1% (inactive) | – |
| O=C(Nc1cc2ccccc2oc1=O)C1CCCCC1 | – | 562 nM (active) |

| SMILES | activation, negative = inhibition | Potency |
| --- | --- | --- |
| CCOc1ccc2oc(C(=O)N(CC)CC(=O)Nc3ccc(NC(C)=O)cc3)c(C)c2c1 | -1.55% (inactive) | – |
| COc1ccc(C(=O)O/N=C(\N)c2ccccn2)cc1[N+](=O)[O-] | – | 4470 nM (active) |
| CC(=O)c1c(C)[nH]c(C(=O)N2CCN(S(=O)(=O)c3ccc(F)c(F)c3)CC2)c1C | 0.546% (inactive) | – |
| CN(CCc1ccccc1)c1ccc([N+](=O)[O-])cn1 | 16.6% (inactive) | – |
| CN(C(=O)COC(=O)Cn1cnc2c1c(=O)n(C)c(=O)n2C)C1(C#N)CCCCC1 | 2.9% (inactive) | – |
| Cc1cc(C)cc(NC(=O)NC2CCN(CC(=O)Nc3cccc(Cl)c3C)CC2)c1 | -3.85% (inactive) | – |
| COc1ccc(CCCc2nnc(SCc3nc4ccccc4c(=O)[nH]3)n2C)cc1 | -0.291% (inactive) | – |
| O=C(COC(=O)c1ccc(O)cc1O)NNC(=O)c1cccs1 | -3.69% (inactive) | – |
| CC(C)(C)C1C/C(=C/c2ccco2)C(=O)/C(=C/c2ccco2)C1 (stereo not drawn) | -4.64% (inactive) | – |
| COc1ccc(C(=O)N/N=c2\oc3ccccc3cc2C(N)=O)cc1 | 11% (inactive) | – |
| Cc1ccc(C(CC(=O)O)NC(=O)c2ccc(S(=O)(=O)N3CCCC3)cc2)cc1 (stereo not drawn) | -1.46% (inactive) | – |
| Cc1ccc(N/C=C/C(=O)c2ccccc2)cc1C | – | 562 nM (active) |
| O=C(O)CCCCc1nc2ccccc2s1 | -6.84% (inactive) | – |
| O=C(COC(=O)c1ccccc1)c1ccc2c(c1)OCCO2 | – | 631 nM (active) |
| O=C(Nc1ccon1)c1cccc(Cl)c1 | -2.87% (inactive) | – |
| Cc1cc(O)cc(O)c1C(=O)Cc1cnn(-c2ccccc2)c1 | 1.31% (inactive) | – |
| COc1cccc(/C=C/C(=O)Nc2ccc3c(c2)OCCO3)c1 | – | 1260 nM (active) |
| O=C(NNC(=O)c1ccc(Cl)cc1Cl)c1cccs1 | – | 3550 nM (active) |
| COC(=O)C1CCN(CC(N)=O)CC1 | 0.0472% (inactive) | – |
| COc1ccc(-c2nnc3ccc(SCc4ccccc4)nn23)cc1 | -1.55% (inactive) | – |
| O=C(Nc1cccnc1Oc1ncnc2cc(Cl)ccc12)c1ccc(F)cc1 | -0.405% (inactive) | – |
| Cc1cc(SCc2c(F)cccc2Cl)nc(=O)[nH]1 | 8.66% (inactive) | – |
| C=CCN1C(=O)c2ccc(C(=O)N3CCC(C(=O)OCC)CC3)cc2C1=O | -0.533% (inactive) | – |
| CC1CCN(C(=O)COC(=O)CCC(=O)c2cccs2)CC1 | -6.38% (inactive) | – |
| Cc1ccc(OCCCC(=O)Nc2ccc3c(c2)OCCO3)cc1 | -3.01% (inactive) | – |
| COC(=O)C1=C(C)NC(=S)NC1c1ccc(OCC(=O)N2CC(C)OC(C)C2)c(OC)c1 (stereo not drawn) | -3.17% (inactive) | – |
